Most compounds without a hit are left out; they make up all but 10% or so of the library.
GLS inhibitor – blocks human kidney-isoform glutaminase activity | O94925 | GLS enzymatic activity, qHTS titration | Potency, µM (highest dose often 45.5 µM), for inactives: at the top dose activity change, negative = inhibition, most hits filed as inhibitors | hit rate 0.21% among 410,000 | AID 624170; also: % is scaled to controls: 0 for no effect and ±100 for the full control effect
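Coupled fluorescence readout: glutamate oxidase/HRP/Amplex Red detect glutamate formed by hKGA from L-glutamine (1 mM solution added). Buffer 45 mM KH2PO4 pH 8.2, 0.02% Tween-20; reads at t0 and 30 min RT.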
BAZ2B inh – BAZ2B (human) inhibition; hit rate 4.4% among 360,000; AlphaScreen BAZ2B-H3K14Ac peptide displacement; AID 504333; Potency, µM (top dose mostly 114 µM), for the others: at the highest dose activity change, negative = inhibition, usual class: inhibitors; also: % is scaled to controls: 0 for no effect and ±100 for the full control effect; nearly all actives have a fitted effect of over 60% in size
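AlphaScreen displacement of biotin-H3(5-23)K14Ac peptide (50 nM final) from BAZ2B (50 nM final) in PBS pH 7.4, 0.01% Tween-20; complex preformed 30 min RT, then compounds (top 110 uM) 30 min RT, beads 20 min dark.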
HP1b binding inh – blocks HP1-beta chromodomain binding to methylated histone tails; hit rate 0.56% among 390,000; AlphaScreen HP1-beta / biotin-H3K9me3 peptide binding; Potency, µM (doses to about 114 µM), without a hit: top-dose activity change, negative = inhibition, hits mostly inhibitors; AID 540317; also: nearly all actives have a fitted effect of over 70% in size
Target sequence (P83916 whole entry, looked up): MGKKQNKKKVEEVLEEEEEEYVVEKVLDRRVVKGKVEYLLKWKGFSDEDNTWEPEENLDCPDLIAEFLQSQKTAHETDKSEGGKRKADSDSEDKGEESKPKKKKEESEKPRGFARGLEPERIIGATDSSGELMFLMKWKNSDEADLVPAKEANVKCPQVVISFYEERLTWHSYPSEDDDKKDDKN
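AlphaScreen: HP1-beta (50 nM) preformed 30 min with biotin-H3(1-18)K9me3 peptide (50 nM) in PBS pH 7.4, 0.01% Tween-20. Compound added for 30 min at RT, then streptavidin donor/nickel chelate acceptor beads (10 ug/mL) for 30 min.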
JMJD2A Tudor – JMJD2A Tudor domain (human) inhibition | O75164 | AlphaScreen JMJD2A-Tudor / H3K4me3 peptide binding | Potency, µM (top dose mostly 114 µM), inactives show top-dose activity change, negative = inhibition, most hits filed as inhibitors | hit rate 4.4% among 390,000; also: % is scaled to controls: 0 for no effect and ±100 for the full control effect; nearly all actives have a fitted effect of over 50% in size
G9a inh – inhibitors of human histone lysine methyltransferase G9a. Potency, µM (titrated, usually from 102 µM), without a hit: at the highest dose activity, negative = inhibition, actives largely listed as inhibitors. hit rate 8.8% among 350,000. Q96KQ7. G9a H3K9 monomethylation, AlphaScreen, 2 h; also: % is scaled to controls: 0 for no effect and ±100 for the full control effect; nearly all actives have a fitted effect of over 75% in size
Target sequence (Q96KQ7 913-1193 limits assumed): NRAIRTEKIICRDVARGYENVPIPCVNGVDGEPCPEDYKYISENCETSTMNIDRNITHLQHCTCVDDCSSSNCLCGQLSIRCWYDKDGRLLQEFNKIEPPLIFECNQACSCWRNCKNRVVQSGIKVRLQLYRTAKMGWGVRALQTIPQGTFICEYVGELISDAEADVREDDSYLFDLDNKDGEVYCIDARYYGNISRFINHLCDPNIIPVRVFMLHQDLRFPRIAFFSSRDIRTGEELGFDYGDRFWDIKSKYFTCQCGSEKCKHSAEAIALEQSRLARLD
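Using a bead-based AlphaScreen, monomethylated H3K9 product from 2 h room-temperature reactions (G9a 20 nM, peptide 500 nM, SAM 20 uM) was detected with 0.5 ug/mL rabbit anti-H3K9me1 antibody.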
The depositor's hits bear a star; ? = inconclusive; . = no result given; [ ] = another dose, or the depositor's remark. Calls follow the shape of the dose curve; as a rule, active = well fitted curve in the direction sought with a large enough effect; inconclusive = small, poorly fitted or top-dose-only effect, or another doubt; inactive = no such curve, though single readings can be large; an effect the other way counts as inactive or inconclusive. Potency is read from the fitted curve at half-maximal effect.

SMILES	GLS inhibitor	BAZ2B inh	HP1b binding inh	JMJD2A Tudor	G9a inh
Cc1ccc(OCc2cc(C(=O)N(C)CC3CCOCC3)no2)cc1C	2.3%	-7.3%	21.9%	-5.5%	.
O=C(Nc1ccc2ccccc2c1)c1cccc2ccccc12	0.4%	.	19.8%[57 µM]	-13.8%	.
Cc1cc(=O)[nH]c(N/N=C/c2ccc(-c3ccc([N+](=O)[O-])cc3)o2)n1	-6.5%	-1.9%	45.6%	-16.8%	-12.4%
Cc1cc(Nc2ccc(Cl)cc2)n(-c2ccccc2)n1	20.4%	-2.6%	45.1%	-2.9%	-6.4%[59 µM]
COc1ccc(N2C(=O)CSC2c2cccs2)cc1 (stereo not given)	10.5%	-8.1%	11.7%	-10.3%	50.1µM*
O=C(CCCn1c(SCC(=O)c2ccc(F)cc2)nc2ccccc2c1=O)NCc1ccccc1	.	-0.1%	26.4%	11.6%	1.3%
COc1ccc(S(=O)(=O)N2CCN(C(=O)c3cc4c(s3)CCCC4)CC2)cc1	4.5%	3.7%	13.3%	-16.2%	5.1%[12.7 µM]
COc1ccc(S(=O)(=O)N(C(=O)c2ccco2)c2cc3sc(=O)oc3c3ccccc23)cc1	8.2%	?	?	?	1.41µM*
CCOC(=O)c1sc(=S)sc1SCc1cccc(C(F)(F)F)c1	3.2%	-35.4%	-15.7%	-28.3%	31.6µM*
O=C(NCc1nc(-c2ccc(C(F)(F)F)cc2)no1)c1cccs1	1.1%	3.1%	7.6%	?	20.6%
O=C1NC(c2ccccc2Cl)=N/C1=C/c1ccco1	-12.7%	?	2.9%	-25.2%	.
CN1CCc2c(sc(/N=C/c3c[nH]c4ccccc34)c2C#N)C1	0.0%	?	-34.6%	?	.
O=C(N/N=C/c1ccc2ncccc2c1)c1cccc([N+](=O)[O-])c1	2.9%	-39.0%	204.8%	?	79.4µM*
Cc1cccc2sc(N(CCCN(C)C)C(=O)c3ccc(S(=O)(=O)N4CCc5ccccc5C4)cc3)nc12	-0.2%	-18.2%	3.1%	-27.9%	.
COc1ccc(-n2nnnc2SC(C)C(=O)NCC(=O)Nc2ccc(F)c(F)c2F)cc1 (stereo not given)	8.2%	-5.4%	19.0%	-2.7%	39.8µM*
COc1ccccc1C(=O)O/N=C1/CCCc2c1ccc(OC)c2[N+](=O)[O-]	0.1%	-0.4%	9.8%	-27.0%	50.1µM*
O=C(COC(=O)c1ccccc1O)NNC(=O)c1ccc(Br)cc1	-0.8%	-4.8%	39.7%	-1.4%	?
CC(OC(=O)C1=Cc2ccccc2OC1)C(=O)NCC1CCCO1 (stereo not given)	-22.3%	.	?	22.4µM*	.
O=C(COC(=O)c1ccccc1Br)NCC1CCCCC1	-4.4%	.	23.4%	14.4%	.
CCOC(=O)Cc1csc(SCC(=O)NC2CCCCC2)n1	3.7%	-4.2%	19.9%	-2.1%	?
COc1cc(/C=C2/SC(=S)N(Cc3ccccc3)C2=O)ccc1O	1.4%	39.8µM*	?	39.8µM*	44.7µM*
CCc1nnc(NS(=O)(=O)c2ccc(NC(=S)NC(=O)/C=C/c3ccc(C(C)C)cc3)cc2)s1	20.4%	50.1µM*	?	56.2µM*	17.8%[0.501 µM]
CC(C)(C)c1ccc(C(=O)N2CCNCC2)cc1	-6.2%	1.5%	19.0%	5.4%	7.7%[12.7 µM]
CCC1CCCCN1CCCNC(=O)CN1C(=O)c2cccnc2Oc2ccc(C)cc21 (stereo not given)	-10.9%	-18.3%	26.8%	-6.8%	-3.8%
CCc1ccc(NC(=O)CC2C(=O)OCCN2CC)cc1 (stereo not given)	-4.2%	-11.8%	27.0%	-16.0%	1.78µM*
SMILES	GLS inhibitor	BAZ2B inh	HP1b binding inh	JMJD2A Tudor	G9a inh
CCOc1ccc(CNC(=O)C2CCN(S(=O)(=O)c3ccc4c(c3)CCCC(=O)N4)CC2)cc1	4.7%	?	12.4%	-13.8%	?
CCCC[C@]12Cc3cc(OC)c(OC)cc3C(O1)C1=C(O2)C(=O)c2ccccc2C1=O	.	7.08µM*	.	.	.
Cc1ccc(C)c(C(O)c2ncc(-c3ccccc3F)[nH]2)c1 (stereo not given)	1.9%	.	.	.	.
Cc1ccc(-c2nc(C)c(CCNS(=O)(=O)c3ccc(F)c(C(F)(F)F)c3)s2)cc1	-11.1%	0.7%	25.0%[57 µM]	-13.5%	2.1%[59 µM]
CC(=O)Nc1cccc(C(=O)NNC(=O)c2ccc(NS(=O)(=O)c3cccs3)cc2)c1	4.4%	.	.	.	.
COc1ccc(-n2cc(C(=O)O)c(=O)cc2C)cc1	?	?	-2.8%	?	44.7µM*
CC(=O)c1ccc2c(c1)N(CCCN1CCC(CCO)CC1)c1ccccc1S2	19.9%	3.5%	-3.9%	-35.3%	-9.6%[59 µM]
Cc1cccc(CNC(=O)C2CCC(CNS(=O)(=O)c3ccc4c(c3)CCCC(=O)N4)CC2)c1 (stereo not given)	0.0%	-0.7%	0.8%	-17.3%	8.1%[59 µM]
CCCNC(=O)c1ccc(N2CCC3(CC2)CC(c2ccccc2)=NO3)c(NC(=O)c2cccc(C)c2)c1	2.9%	-8.0%[57.1 µM]	26.7%	-25.0%	?
c1ccc(CN=C2NN=C(c3cc4ccccc4o3)CS2)cc1	8.2%	?	18.8%	0.7%	?
CNc1nnc(-c2ccncc2)s1	-2.8%	-2.1%	15.8%	-17.2%	5.7%[12.7 µM]
CN1CCC(Oc2ccccc2Sc2ccccc2)CC1	2.9%	-36.6%	?	0.708µM*	?
Cc1cc(C(=O)Nc2nc3ccc(Cl)cc3s2)nn1C	1.5%	-2.1%	16.4%	25.1µM*	-40.7%
C=CCOc1c(Br)cc(CNc2nccs2)cc1OC	-7.6%	?	0.8%	?	11.2µM*
CC(C(=O)Nc1ccccc1C(F)(F)F)n1nnc2sc3c(c2c1=O)CCCC3 (stereo not given)	-1.3%	-17.3%	-2.6%	-19.8%	14.1µM*
Cc1ccc(S(=O)(=O)N2CCCC2C(=O)N(C)Cc2cccs2)cc1 (stereo not given)	-0.5%	10.2%	29.6%	5.4%	-61.9%[12.7 µM]
COc1ccc(CNC(=O)c2cc(-c3ccccc3OC)on2)cc1	5.5%	5.6%	54.3%	3.8%	-11.1%[59 µM]
COCCCNCCOc1ccc(C(C)(C)c2ccccc2)cc1	-9.3%	?	8.9%	17.8µM*	20µM*
CCn1c(C(=O)OC)cc2c1ccn2-c1ccc(F)cc1	?	12.6µM*	?	3.16µM*	?
COC(=O)Cc1ccc(OC2(C)CCN(Cc3ccccc3OC(F)F)C2)cc1 (stereo not given)	20.2%	.	.	.	.
CCOC(=O)c1ccccc1OC(=O)NNc1ccccc1	4.9%	.	-1.6%	-17.2%	.
CCn1c(SCC(=O)N2CCN(c3ccc(F)cc3)CC2)nc2ccccc2c1=O	9.6%	-34.4%	-11.6%	-15.9%	-22.2%[59 µM]
Cn1c(=O)c(-c2ccc(Cl)cc2)nc2cnc(Nc3ccccc3)nc21	.	.	.	.	-1.9%[0.501 µM]
CCOc1ccccc1C(=O)Nc1nc2c(s1)CC(C)CC2 (stereo not given)	-4.6%	2.6%	-0.2%	-13.2%	10µM*
CCOC(=O)C1=C(C)N=C2SC(C(=O)OC)=CC(=O)N2C1c1cc(OC)c(OC)c(OC)c1 (stereo not given)	-6.5%	-8.6%	-8.9%	?	-3.3%[59 µM]
CCOC(=O)/C(N=Nc1ccc2c(c1)OCO2)=C(\C)O	?	?	-20.6%	50.1µM*	?

Compound activity from PubChem.
